ChEMBL document CHEMBL3988442, “University of Dundee, Small-Polar-MMV Screening Library” (2021)
Hit rate of the full screen: of about 48,000 compounds, about 13,000 (27%) showed an effect of 50% or more. Some of the results follow.

Each compound was assayed on Wolbachia pipientis (assay: Anti-Wolbachia Cell-Based Screen). Conditions: 5 µM.
Format: functional
Design: scale not given: in the data most compounds retested in dose-response had high values

Structure (SMILES)	Percent Effect
COCCn1ccnc1CN(Cc1ccccn1)Cc1sccc1C	-1.6%
COCC(=O)N[C@H]1C[C@@H](Cc2cc(CN3CCCCC3)on2)C1(C)C	11.93%
CCn1nc2c(cc1=O)CN(CCOc1cccc(C#N)c1)CC2	-9.961%
CCS(=O)(=O)N1CCC2(CC1)CC[C@@]1(C(=O)NC)CN(C(C)=O)C[C@@H]21	0.6663%
Cc1ccc(C)c(CC(=O)Nc2cccc(C(=O)N(C)C)n2)c1	-5.2%
CN(Cc1nc(Cc2cccc(C(F)(F)F)c2)no1)C1CCOCC1	106.5%
CCn1cc(NC(=O)CN2CCC(Oc3ccccc3C)CC2)c(C)n1	103.8%
CCN(C)CC(C)Cn1cnc(-c2ccccc2)c1C (stereo not drawn)	25.31%
CC(C)n1ccnc1CN1CCOC(CC2CCCCC2)C1 (stereo not drawn)	1.186%
COCCN1C[C@@H]2CN(C(=O)CC3CC3)C[C@@H]2C1=O	3.353%
CN(C)CC(O)Cn1cc(NCc2ccc(Br)cc2)cn1 (stereo not drawn)	110.4%
Cc1ccccc1-n1ncc(C(=O)N2CCCC2c2cnn(C)c2)c1C (stereo not drawn)	-2.042%
CNS(=O)(=O)CCNc1cc(C)nc2cc(C)nn12	-6.261%
FC(F)Oc1ccc(NCc2nc(C3CC3)no2)c(OC(F)F)c1	6.863%
CCCc1nnc(NC2CCN(Cc3ccc(F)c(F)c3)CC2)o1	-13.59%
Cl.Cn1cc(CNC2CCC(O)CC2)c(-c2cc3ccccc3o2)n1 (stereo not drawn)	4.474%
CN(Cc1ccccc1)C(=O)CN1CCCCC1Cn1cncn1 (stereo not drawn)	-0.2947%
O=c1cc(CN2CCCC2)nc2n1CCCN(Cc1ccco1)C2	15.57%
Cc1cc(F)ccc1C(=O)N1C[C@@H]2COC[C@]2(COCC2CC2)C1	3.024%
O=C(NCCc1cscn1)c1coc(CN2CCOCC2)c1	-2.273%
Cc1nonc1CN(C)c1nc(-c2ccco2)nc2c1CCN(C)CC2	97.89%
NC(=O)CS(=O)(=O)Cc1ccc(F)cc1	3.461%
COc1nn(C)cc1C(=O)NCC(OC)c1ccccc1C (stereo not drawn)	0.6487%
Cc1cnn(CC2CN(c3ccc(C#N)cn3)CCO2)c1 (stereo not drawn)	117.6%

Structure (SMILES)	Percent Effect
CCN1C(=O)C2(CCOCC2)c2cc(NC(=O)COC)ccc21	1.52%
CCOCC(=O)N1CCn2cc(CN(C)Cc3ccco3)nc2C1	-7.292%
O=S(=O)(Nc1cnc(N2CCOCC2)nc1)c1ccc(Cl)cc1	-1.506%
CN(C)Cc1ccnc(C2CCCN2Cc2cc3ccccc3s2)n1 (stereo not drawn)	97.93%
c1cc(C2CCN(Cc3nc(C4CC4)no3)CC2)[nH]n1	45.49%
CC(C)c1nnc(CN2CCC3(CC2)Nc2ccccc2NC3=O)o1	8.635%
CCOCc1cncc2c1CCN(S(=O)(=O)c1ccccc1)C2	-7.612%
Cc1cnc(CN2CCC(N(C)Cc3noc(C4CC4)n3)C2)o1 (stereo not drawn)	113%
Cc1nc(CNC(C)c2cccc(N3CCCC3=O)c2)cs1.Cl (stereo not drawn)	-6.766%
CN(C)c1cc(CNC(=O)c2n[nH]c(=O)c3ccccc23)ccn1	128.9%
COc1ccccc1-c1ncc(CN2C[C@@H](N(C)C)[C@H](C(C)C)C2)s1	-33.52%
COc1ccc2c(c1)C(C(=O)N(C)CCc1cnn(C)c1)CC(=O)N2 (stereo not drawn)	2.797%
Cc1cccc(N(C)S(=O)(=O)c2cc(C(=O)O)cs2)c1C	-9.49%
CCCN1C(=O)[C@@H]2[C@@H](CCN2C(=O)COC)N(Cc2cccs2)C1=O	27.38%
COc1ccc(C(=O)NS(C)(=O)=O)cc1-c1ccccc1	-13.07%
Cc1nc(CN(C)C2CCN(Cc3ccno3)C2)no1 (stereo not drawn)	0.1776%
CC(=O)N1CC[C@H]2[C@H](C[C@@H](CN3CCCC3)N2c2nccs2)C1.O=C(O)C(F)(F)F.O=C(O)C(F)(F)F	95.98%
Cc1ccc(NC(=O)NC(C)C(=O)N2CCS(=O)(=O)CC2)cc1 (stereo not drawn)	-2.937%
CN1CCN(Cc2cccc(NCc3ncc[nH]3)c2)CC1	-6.689%
Cn1cnc(S(=O)(=O)NCCCN2CCCCCC2)c1Cl	0.4653%
COCC(=O)N1CCO[C@H]2[C@H](OCc3cccnc3)CC[C@@H]21.O=C(O)C(F)(F)F	-4.337%
Cc1ccsc1C(=O)N1CCC(c2nccn2Cc2ccncc2)CC1	-26.92%
COCc1ccc(C(=O)N2CCC(Oc3ccccc3)(C(=O)O)CC2)o1	-4.026%
COc1cc(F)ccc1N1CCN(Cc2nnc(C3CC3)o2)CC1	-5.388%

Structure (SMILES)	Percent Effect
COCC1c2c(cnn2C)CCN1Cc1ccc(F)cc1.O=C(O)C(F)(F)F.O=C(O)C(F)(F)F (stereo not drawn)	5.645%
CCN(Cc1cccc(NC(=O)COCCOC)c1)C(C)=O	-8.699%
Cc1noc(C(C)C)c1C(=O)NCc1cccnc1	107.3%
CCN(C(=O)CN(C)C(c1cccc(F)c1)c1ccccn1)C1CC1 (stereo not drawn)	13.51%
CNc1cc(CNC(=O)c2ccccc2OC)nc(-c2ccncc2)n1	104.1%
COc1cccc(C(=O)N2C[C@@H](CN(C)CCO)[C@@H](CO)C2)c1C	-4.304%
COc1cc(N2CCC3(CC2)CN(C)C(=O)CO3)ncn1	113.9%
Cc1ccc(OC2(C(=O)O)CCN(C(=O)c3nc(C)oc3C)CC2)cn1	-0.6346%
CCOC(C)c1noc(CN2CCN(Cc3cccc(F)c3)CC2)n1 (stereo not drawn)	-0.1841%
Cc1cnc(CN2CCN(C(C)c3nc(C)no3)CC2)cn1 (stereo not drawn)	31.99%
CCCOc1cccc(NS(=O)(=O)c2cc(C(=O)O)cs2)c1	12.59%
CCN(CC)S(=O)(=O)NCc1ccc(-c2ccc(C(N)=O)c(C)n2)cc1	82.68%
CN(Cc1ccco1)Cc1ccccc1CNC(=O)c1c[nH]nn1	2.895%
Nc1ccnc(N2CCC(CCc3ccccc3)(C(=O)O)CC2)n1	-1.622%
CC(C)c1ncc2c(n1)CN(CC1CCCCO1)CC2 (stereo not drawn)	-13.54%
CNC(=O)[C@@H]1C[C@H](N)CN1S(=O)(=O)c1cc(Cl)c(Cl)s1	-16.04%
COCC(=O)N1CCC(c2cc(-c3ccc(N)nc3)cc(C)n2)CC1	134.8%
c1cnc(N2CCN(Cc3nnnn3C3CC3)CC2)nc1	-20.27%
Cc1nc2cc(C(=O)N(CCC#N)CCC#N)ccc2n1C	-0.9305%
Cc1ccccc1NC(=O)c1cncc(C2CCNCC2)n1.Cl	126.6%
Cc1cccc(C(=O)N2CC(C(=O)NCC3CC3)C3(CCOCC3)C2)n1.O=C(O)C(F)(F)F (stereo not drawn)	-7.832%
Cc1cc2cc(C(=O)N[C@@H]3CC[C@@H](N4CCNC(=O)C4)[C@@H]3O)ccc2o1	121.8%
CCn1cnnc1CNC(=O)N1CCCCCC1	138.5%
Cc1ccc2nc(C(=O)N3CC(c4cccnc4)C3)cn2c1	95.05%

Structure (SMILES)	Percent Effect
COc1cccc(C(=O)NCc2ccccc2S(=O)(=O)N(C)C)c1	16.54%
Cc1ncsc1-c1nnc(C2CCN(Cc3cccc(Cl)c3)CC2)o1	113.8%
Cc1csc(C(C)(C)NCCCS(C)(=O)=O)n1	-31.79%
COc1cc(N2CCC3(CCN(Cc4cccnc4)C3=O)C2)ncn1 (stereo not drawn)	116%
COCCN1CCN(C(=O)c2ccncc2F)Cc2cccnc21	4.379%
O[C@H]1Cc2ccccc2[C@H]1Nc1ncccc1C(F)(F)F	-3.306%
Cc1cccc(CSc2ncc(Cl)c(C(=O)O)n2)c1	112.8%
COCC(=O)Nc1ccc(C)cc1-c1nc(C2CC2)no1	104.3%
Cc1cccc(N(CC(=O)N2CCCCC2)Cc2ccno2)c1	2.857%
Cn1cc(CN2CCOC3(CCCN(c4cccc(F)c4)C3)C2)cn1.O=C(O)C(F)(F)F.O=C(O)C(F)(F)F (stereo not drawn)	-4.147%
O=C(O)C(F)(F)F.O=C(O)C(F)(F)F.c1ccc(CNCC2Cn3nnc(-c4ccncc4)c3CO2)nc1 (stereo not drawn)	9.944%
CCn1cc(S(=O)(=O)N2CCN(S(=O)(=O)c3ccc(Br)s3)CC2)cn1	99.05%
COc1ccc(C(C)n2ccnc2-c2cc3n(n2)CCCNC3)cc1F (stereo not drawn)	6.118%
Cc1nc(CN2CCCC(NCCc3ccccc3Cl)C2)no1 (stereo not drawn)	-3.863%
C[C@@H]1CN(c2cc(N3CCC(O)CC3)ncn2)C[C@@]1(O)C1CCC1	2.327%
N#CCCn1cnc2c(Br)cc(Br)cc2c1=O	26.83%
O=C(COCc1nc(-c2ccncc2)no1)N1CCCC1	-11.18%
OCCNc1cc(-c2ccccc2)ncn1	107.4%
CN(C)C(=O)N1CC2(CCN(CC3CC3)CC2)c2cc(F)ccc21.O=C(O)C(F)(F)F	-28.12%
Cc1cc(CN2CCN(C(=O)C3(C#N)CCCCC3)CC2)on1	-1.898%
O=C(c1cccnc1OCC(F)(F)F)N1CCCn2ncnc21	-8.478%
